Assay outcomes from PubChem BioAssay.
DRD3 agonist: qHTS of D3 Dopamine Receptor Agonist: qHTS | D(3) dopamine receptor (Homo sapiens), P35462 | D3R DiscoveRx beta-arrestin cells, luminescence, 90 min | max activation, % | hit rate 0.58% among 410,000 | AID 652048, 2013; in the data active = max activation above about 30%; also: 0% is about no effect
Target sequence (P35462 whole entry, looked up): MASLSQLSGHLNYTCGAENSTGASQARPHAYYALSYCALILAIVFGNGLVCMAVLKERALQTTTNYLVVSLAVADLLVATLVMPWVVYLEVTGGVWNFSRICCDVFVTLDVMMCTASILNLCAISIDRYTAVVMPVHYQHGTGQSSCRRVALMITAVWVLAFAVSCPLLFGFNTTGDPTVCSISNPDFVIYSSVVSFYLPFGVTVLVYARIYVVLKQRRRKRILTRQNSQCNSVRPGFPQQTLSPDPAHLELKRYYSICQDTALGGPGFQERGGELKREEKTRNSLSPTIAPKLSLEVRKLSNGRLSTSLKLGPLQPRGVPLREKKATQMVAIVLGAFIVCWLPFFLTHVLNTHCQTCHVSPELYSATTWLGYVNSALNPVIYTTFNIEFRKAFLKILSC
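Agonist-mode cell screen: cells plated at 1500/well and incubated overnight at 37 °C, then exposed to library compounds for 90 min at 37 °C. Detection reagent was added for 30–60 min at room temperature, and luminescence was read.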
ATXN2 expr inh: Primary qHTS for Inhibitors of ATXN expression. HEK-293 ATXN2-luciferase reporter, luminescence, 24 h. Potency, µM (series often up to 57 µM), for the others: at the highest dose activity change, negative = inhibition, actives largely listed as inhibitors. hit rate 0.72% among 360,000; also: potency is read from the fitted curve at half-maximal effect; % is scaled to controls: 0 for no effect and ±100 for the full control effect; nearly all actives have a fitted effect of over 55% in size
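ATXN2-luciferase reporter cells (luciferase flanked by upstream and downstream ATXN2 gene portions) were treated 24 h at 37 °C with compounds at up to 57 uM. SteadyGlo luminescence gave expression; GF-AFC fluorescence gave viability.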
TGFb inhibitor: qHTS for Inhibitors of TGF-b; HepG2 CAGA-GFP TGF-b/SMAD3 reporter, GFP fluorescence, 18 h; TGF-beta stimulated, 500 pg/mL final; Potency, µM (top dose mostly 46.1 µM), without a hit: at the highest dose activity, negative = inhibition, actives largely listed as inhibitors; hit rate 1.2% among 410,000; AID 588855, 2011; also: potency is read from the fitted curve at half-maximal effect; % is scaled to controls: 0 for no effect and ±100 for the full control effect; nearly all actives have a fitted effect of over 65% in size
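Smad-responsive CAGA-GFP expression was quantified in HEPG2 cells exposed to compounds and 500 pg/mL final TGF-beta for 18 h at 37 degrees C; unstimulated wells defined full inhibition.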
D3 antag: qHTS of D3 Dopamine Receptor Antagonist: qHTS | D(3) dopamine receptor (Homo sapiens), P35462 | D3R cells, DiscoveRx beta-arrestin luminescence, antagonist mode; active compounds read low | max response, negative = inhibition, % | hit rate 2.5% among 360,000 | AID 652054, 2013; in the data active = max response below about -50%; inconclusive = no clear call, values can overlap the other calls; also: % is scaled to controls: 0 for no effect and ±100 for the full control effect
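Cells plated overnight at 1500 cells/well, then exposed to library compounds with dopamine controls for 90 minutes at 37 degrees C. DiscoveRx reagent added for 30–60 minutes at room temperature; luminescence read, quantitative HTS format.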
HepG2 tox: qHTS for Inhibitors of TGF-b: Cytotox Counterscreen. hit rate 0.76% among 410,000. Potency, µM (series often up to 46.1 µM), inactives show at the top dose activity change, negative = cytotoxicity, most hits filed as cytotoxic. HepG2 CAGA-GFP viability, ATP luminescence, 18 h; also: potency is read from the fitted curve at half-maximal effect
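HepG2 CAGA-GFP cells (1000/well, DMEM with 1% FBS) received compound, then TGF-beta at 500 pg/mL final, and were incubated 18 hours at 37 degrees C. Viability was read by CellTiter-Glo luminescence. Media-only wells were set as complete cell-killing and DMSO as no toxicity.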
ATXN viability: Viability Counterscreen for Primary qHTS for Inhibitors of ATXN expression | Potency, µM (highest dose often 56.7 µM), most hits filed as cytotoxic | S2 cells (HEK-293 line with an ATXN2-luciferase reporter) viability, CellTiter-Fluor protease fluorescence, 24 h | hit rate 0.49% among 400,000 | AID 651635, 2014; also: potency is read from the fitted curve at half-maximal effect; nearly all actives have a fitted effect of over 40% in size
* = called active by the depositor; i = inactive; ? = inconclusive; . = not tested or not shown. Sampled rows, rich in hits. Any-hit rate of the full collection: about 4.8%. Unless noted, calls follow the shape of the dose curve; as a rule, active = well fitted curve in the direction sought with a large enough effect; inconclusive = small, poorly fitted or top-dose-only effect, or another doubt; inactive = no such curve, though single readings can be large; an effect the other way counts as inactive or inconclusive.

SMILES | DRD3 agonist | ATXN2 expr inh | TGFb inhibitor | D3 antag | HepG2 tox | ATXN viability
Clc1ccc(OCCN2CCCCC2)cc1Cl | -9 | 1% | -1% | -79* | -1% | i
NC(c1ccc(F)c(F)c1)c1nc(-c2cncnc2)cs1 (stereo unspecified) | 1 | 2% | 6% | 0 | -10% | i
Cc1ccc(C)c(NC(=O)CSc2nc3nc(-c4cccs4)cc(C(F)(F)F)c3c(=O)[nH]2)c1 | 7 | -35% | 16µM* | -9 | -39% | i
Cc1ccnc2ccc3ccccc3c12 | . | . | -17% | . | 1% | .
CN(C)c1ccc(CCC2C=Cc3ccccc32)cc1 (stereo unspecified) | . | . | -12% | . | 9% | .
Nc1c(C(=O)Nc2ccccc2)c2nc3ccccc3nc2n1CCCN1CCOCC1 | -17 | ? | ? | 18 | 14µM* | i
CCOC(=O)c1c(NC(=O)c2cc3nc(-c4ccccc4)cc(C(F)(F)F)n3n2)sc2c1CCC(C)C2 (stereo unspecified) | -15 | . | 58% | . | 17% | .
CCOC(=O)C(O)c1ccccc1 (stereo unspecified) | . | 7% | . | . | . | i
CCc1ccc(N2CCN(CCNC(=O)Nc3ccc(OC)cc3)CC2)cc1 | 1 | . | -5% | 8 | -3% | i
COc1ccccc1N1CCN(CCCC(=O)c2ccc(F)cc2)CC1 | -88 | -8% | 12% | -98* | -13% | i
Fc1ccc(CCNc2ncnc3nc[nH]c23)cc1 | . | . | 33% | . | -20% | .
NNC(=O)CN1C(=O)Nc2ccc(Br)cc2C1c1ccccc1 (stereo unspecified) | -3 | 2% | -24% | -11 | 1% | i
Cc1ccc2c(c1)/C(=C/c1ccccc1C)C(=O)N2 | 4 | 0% | 0% | -14 | -41% | ?
Cc1c(C(=O)N2CCCC(C(F)(F)F)C2)oc2ccccc12 (stereo unspecified) | -12 | 23% | 11% | 9 | 13% | i
O=[N+]([O-])c1cc(Cl)ccc1Sc1cccc2cccnc12 | 1 | -5% | -1% | -22 | -15% | i
O=C(NCCN1CCC(n2c(=O)[nH]c3ccccc32)CC1)c1ccc(F)cc1 | -17 | -1% | . | -79* | . | i
COc1ccccc1-c1cc(NC(C)=O)c2ncc(-c3cccc(C(F)(F)F)c3)n2c1 | -2 | -33% | ? | 30 | 16µM* | ?
CCOc1ccc(/C=C/c2cc[n+](C)c3ccccc23)cc1OCC | . | . | 6% | . | -4% | .
Fc1ccc(C(c2nnnn2C2CCCC2)N2CCN(Cc3ccccc3)CC2)cc1 (stereo unspecified) | -11 | 2% | 10% | -26 | -3% | ?
Cc1ccc(-n2c(CCC(=O)O)ccc2-c2cccs2)cc1Cl | -1 | 3% | -14% | . | 9% | i
NC(=S)Nc1cc2ccccc2c2ccccc12 | -3 | ? | -27% | -64* | -10% | i
c1ccc(CC[C@@H]2CC[C@@H](CCc3ccccc3)N2)cc1 | -14 | -6% | 3% | -88* | -26% | i
Cc1ccc(NC(=O)CN2C(=O)CSc3ccc(S(=O)(=O)N(C)C)cc32)c(C)c1 | -14 | 4% | ? | . | -30% | i
COc1ccc(-n2nc3ccc(NC(=O)c4c(OC)cccc4OC)cc3n2)cc1 | 0 | 13% | -1% | . | -3% | i
O=C(NC1(C(F)(F)F)NC(=O)N(CC2CCCCC2)C1=O)c1ccco1 (stereo unspecified) | -3 | 3% | -21% | -51* | 1% | i
SMILES | DRD3 agonist | ATXN2 expr inh | TGFb inhibitor | D3 antag | HepG2 tox | ATXN viability
Cc1sc2nc(C)n(/N=C/c3ccccc3O)c(=O)c2c1C | 35* | -12% | 1% | 41 | -3% | i
C=C1CCN([C@@H](Cc2ccccc2)C(=O)NCc2ccc(Cl)cc2)S(=O)(=O)c2ccccc21 | -21 | 10% | -19% | -56* | -11% | i
Clc1nc(CN2CCCCC2)nc2sc3c(c12)CCCC3 | 2 | . | 25µM* | -9 | -39% | ?
CCOc1ccc(S(=O)(=O)Nc2cc(C)ccn2)c2ccccc12 | 32* | -12% | -2% | 56 | 3% | i
O=C(Nc1cc(Cl)cc(Cl)c1)N1CCCN(Cc2ccccc2)CC1 | -32 | -7% | -11% | -80* | -39% | i
CCc1cnc2c(c1SCC(=O)c1ccc(OC)cc1)c(=O)n(C)c(=O)n2C | 5 | 2% | ? | . | -20% | ?
CC(=O)Nc1ccc(S(=O)(=O)NCc2ccc(C(=O)NCCN3CCCCCC3)cc2)cc1 | -17 | 0% | -11% | -53* | 0% | i
COc1ccc(-c2nnc(C3CCN(S(=O)(=O)c4cccc(Cl)c4)CC3)o2)cc1 | 3 | 18µM* | ? | . | -48% | 11µM*
O=C(O)c1ccc(Sc2nnnn2-c2ccccc2)c([N+](=O)[O-])c1 | 1 | 6% | -1% | -64* | 2% | i
OCCNCC(O)Cn1c2ccccc2c2ccccc21 (stereo unspecified) | -5 | -6% | 0% | -6 | 3% | i
COc1ccc(-n2cccc2/C=C/[N+](=O)[O-])cc1 | 0 | ? | 18µM* | 0 | -60% | .
CCOc1ccc(OCc2cccc(C(=O)O)c2)cc1 | 0 | 0.28µM* | -5% | 0 | -67% | i
COc1cc2cc3c4cc(OC)c(OC)cc4cc[n+]3c(C)c2cc1OC | . | . | . | . | . | i
CCCCNc1nc(NCc2ccccc2)nc2ccccc12 | -4 | 22µM* | . | -10 | . | 32µM*
CCN(CCCNC(=O)c1cc2cc3ccc(OC)cc3nc2s1)c1cccc(C)c1 | 6 | -31% | 13µM* | . | 13µM* | .
COc1cccc(CN2CCN(c3ncccn3)CC2)c1 | 35* | -1% | 0% | -59* | -6% | i
